Screening data from PubChem BioAssay.
HP1b binding inh: HTS for Inhibitors of HP1-beta Chromodomain Interactions with Methylated Histone Tails; AlphaScreen HP1-beta / biotin-H3K9me3 peptide binding; Potency, µM (doses to about 114 µM), for inactives: at the top dose activity change, negative = inhibition, most hits filed as inhibitors; 0.56% of 390,000 active; AID 540317, 2011; further: nearly all actives have a fitted effect of over 70% in size
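Compound inhibition of the preformed complex between 50 nM HP1-beta and 50 nM biotinylated H3K9me3 peptide was read by AlphaScreen. Buffer was PBS pH 7.4 with 0.01% Tween-20. Incubations ran 30 min at room temperature, with 10 ug/mL donor/acceptor beads.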
Sfp inh: qHTS Assay for Inhibitors of Bacillus subtilis Sfp phosphopantetheinyl transferase (PPTase); 3.5% of 310,000 active; 4'-phosphopantetheinyl transferase ffp (Bacillus subtilis), Q9F4F7; Potency, µM, for inactives: largest response in the series, negative = inhibition, hits mostly inhibitors; Biochemical Sfp PPTase activity, qHTS;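 further: the enzyme is Sfp with the accession as filed and its product quenches rhodamine fluorescence; 0% = enzyme reaction without inhibitor and -100% = no enzyme wells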
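Fluorescence-quenching assay: 15 nM Sfp-PPTase preincubated 15 min at room temperature with compound, then 5 uM rhodamine-CoA and 12.5 uM BHQ-2-labelled YbbR peptide added. Fluorescence (ex 525/em 598 nm) read at start and after 30 min; difference gives rate.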
G9a inh: qHTS Assay for Inhibitors of Histone Lysine Methyltransferase G9a; Potency, µM (highest dose often 102 µM), for the others: at the top dose activity, negative = inhibition, hits mostly inhibitors; AID 504332, 2011; G9a H3K9 monomethylation, AlphaScreen, 2 h; 8.8% of 350,000 active; further: on the % scale 0 is the no-effect control and ±100 the full control effect; nearly all actives have a fitted effect of over 75% in size
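Step 1: enzyme (final 20 nM) with compound, 15 min RT. Step 2: substrate peptide 500 nM and SAM 20 uM, 2 h RT. Step 3: anti-H3K9me1 antibody and AlphaScreen beads, 10 min, then plate read.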
JMJD2A Tudor inh: qHTS Assay for Inhibitors of JMJD2A-Tudor Domain. Lysine-specific demethylase 4A (Homo sapiens), O75164. AlphaScreen JMJD2A-Tudor / H3K4me3 peptide binding. Potency, µM (highest dose often 114 µM), inactives show top-dose activity change, negative = inhibition, most hits filed as inhibitors. 4.4% of 390,000 active. AID 504339, 2011; further: on the % scale 0 is the no-effect control and ±100 the full control effect; nearly all actives have a fitted effect of over 50% in size
BAZ2B block: qHTS Assay for Inhibitors of BAZ2B | Bromodomain adjacent to zinc finger domain protein 2B (Homo sapiens), Q9UIF8 | 4.4% of 360,000 active | Potency, µM (highest dose often 114 µM), inactives show top-dose activity change, negative = inhibition, usual class: inhibitors | AID 504333, 2011 | AlphaScreen BAZ2B-H3K14Ac peptide displacement; further: on the % scale 0 is the no-effect control and ±100 the full control effect; nearly all actives have a fitted effect of over 60% in size
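AlphaScreen luminescence quantifies BAZ2B engagement of H3K14Ac peptide; the protein and biotinylated peptide are both at 50 nM final, buffer PBS pH 7.4 with 0.01% Tween-20, all steps at room temperature.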
Starred values were filed as active, the others as inactive; ? = inconclusive; · = no result shown; ! = repeats disagree; [ ] = another dose, or the depositor's remark. The list is not random: actives were taken first. Their share in the collection is about 12%. The call rests on the fitted dose curve; in most records, active means well fitted curve in the direction sought with a large enough effect; inconclusive means small, poorly fitted or top-dose-only effect, or another doubt; inactive means no such curve, though single readings can be large; an effect the other way counts as inactive or inconclusive. Potency means the concentration at half of the fitted maximal effect.

SMILES	HP1b binding inh	Sfp inh	G9a inh	JMJD2A Tudor inh	BAZ2B block
O=C(NC1(Cc2ccc(O)cc2)CCCCC1)c1ccccc1	11%	16%	34%	-14%	7%
CCOC(=O)C(CCCCCOc1ccc([N+](=O)[O-])cc1)C(=O)OCC	141%	-3%	12%[2.33 µM]	51%	35%
CCN1CCCC1Cn1cnc2c([nH]c3ccc(Cl)cc32)c1=O (centres undefined)	12%	-9%	5%[59 µM]	3%	-1%
O=C(Cc1csc(NC(=O)Nc2cccc(Cl)c2)n1)NCc1cccnc1	23%	·	35µM*	-24%	?
Cc1ccc(/C=N/NC(=O)c2ccco2)cc1	33%	-2%	·	-11%	-3%
CC(=O)Nc1ccc2ccccc2c1	27%	12%	23%[12.7 µM]	-8%	7%
COc1cccc(NC(=O)Cc2ccc(NC(=O)N3CCCCc4ccccc43)cc2)c1	3%	·	0%[59 µM]	11µM*	-1%
O=C1COc2ccc(N3C(=O)C=CC3=O)cc2N1	·	4µM*	1.4µM*	·	100µM*
CCCC1CC(=O)OC1(C)C(=O)CSc1n[nH]c(-c2ccccc2)n1 (centres undefined)	·	?	11µM*	·	-27%
CCOc1ccc(C(=O)N/N=C(\c2ccccc2)c2ccccn2)cc1	15%	-14%	7%[59 µM]	-34%	79µM*
Cc1ccc2cccc(N=Cc3c(C)[nH]n(-c4ccccc4)c3=O)c2n1	-21%	-2%	10µM*	?	-35%
CCn1nc(Cc2cccc3ccccc23)c(C#N)c1N	20%	·	·	-23%	·
N#CC1=C(N)n2c(s/c(=C\c3ccco3)c2=O)=C(C#N)C1c1ccco1 (centres undefined)	79µM*	-86%	?	56µM*	?
c1ccc(CN2CCOCCOCCOCCOCCOCCOCC2)cc1	71%	2%	16%	10%	-3%
Cc1ccc(-c2nn(C)c(=O)c3ccccc23)cc1CNC(=O)/C=C/c1ccccc1	16%	-10%	·	-16%	12%
COc1ccc(NC(=O)CC2C(=O)NCCN2C(=O)Nc2ccc(C(F)(F)F)cc2)cc1 (centres undefined)	22%	2%	-10%[12.7 µM]	-10%	-6%
C=CCN(c1ccccc1)S(=O)(=O)c1cccc(C(=O)NC2CCN(Cc3ccccc3)CC2)c1	9%	·	50µM*	-30%	-3%
C=CCSC1=Nc2cc(OC)c(OC)cc2C2=NC(=O)CN12	28%	-10%	50µM*	-16%	-19%
CN(C)S(=O)(=O)c1cccc(NC(=S)Nc2ccc(Cl)cc2Cl)c1	10%	?	-51%[59 µM]	-12%	-25%
COc1ccccc1CNc1nc(S(=O)(=O)c2ccccc2)c(Cl)s1	20%	-22%	?	-17%	?
CC(C(=O)Nc1cccc([N+](=O)[O-])c1)N1C(=O)NC2(CCCC2)C1=O (centres undefined)	15%	14%	-10%	1%	-21%
CCOc1ccccc1CN(Cc1ccco1)S(=O)(=O)c1ccc(-n2cnnn2)c(OC)c1	-1%	9%	8.9µM*	-33%	-2%
COc1ccc(N2C(=O)c3ccccc3NC2(C)C)cc1	22%	21%	-10%[59 µM]	-9%	-15%
CCCCC(=O)NC(c1ccc(C(C)C)cc1)c1ccc2cccnc2c1O (centres undefined)	54%	15%	34%[59 µM]	-15%	-10%
CCCCN(C(=O)c1ccc(-c2ccc(Cl)cc2)o1)c1c(N)n(CCCC)c(=O)[nH]c1=O	19%	·	20%[12.7 µM]	-31%	-5%
SMILES	HP1b binding inh	Sfp inh	G9a inh	JMJD2A Tudor inh	BAZ2B block
COc1ccc(OCC(=O)NNC(=O)c2cc3ccccc3o2)cc1	26%	18%	-9%	-4%	-4%
Cc1nc(Nc2ccccc2)sc1C(=O)c1ccccc1	39%	0%	·	-3%	-2%
c1ccc(Nc2ccccn2)cc1	?	6%	6%[59 µM]	22µM*	1%
COC(=O)c1cccc(NC(=O)CSc2nc(=O)cc(N)n2-c2ccccc2)c1	-11%	11%	?	-22%	56µM*
COc1cc(/C=C2\SC(c3ccc(C)cc3)=NC2=O)cc(OC)c1OC	?	?	1µM*	56µM*	-8%
Cc1[nH]c2ccc(C(=O)OC(C)C(=O)NC3(C#N)CCCCC3)cc2c1C (centres undefined)	4%	·	45µM*	?	50µM*
Cc1ccc(NC(=O)C(=O)NNC(=O)c2cccs2)cc1	38%	16%	4µM*	-9%	-24%
